Results filed as inconclusive are left out. Active and inactive are the calls of the source. Calls follow the shape of the dose curve; as a rule, active = well fitted curve in the direction sought with a large enough effect; inconclusive = small, poorly fitted or top-dose-only effect, or another doubt; inactive = no such curve, though single readings can be large; an effect the other way counts as inactive or inconclusive.
Legend:
[1] = Confirmation and Secondary Assay for Modulators of Hemoglobin Beta Chain Splicing at IVS2 654 locus (AID 910);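 also: HeLa cells stably carrying EGFP split by mutant beta-globin IVS2-654 intron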
Outline: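 HeLa cells stably expressing EGFP interrupted by β-globin IVS2-654 intron, seeded overnight in Opti-MEM/2% FCS, then treated 2 days at 37 °C. Restored splicing read as total peak GFP intensity per well by laser scanning cytometry (488 nm excitation, 500–520 nm emission); 500 nM antisense PNA as control.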

[2] = Confirmation and Secondary Assay for Modulators of Hemoglobin Beta Chain Splicing at IVS2 705 locus (AID 930);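 also: HeLa cells stably expressing the EGFP-705 splicing reporter; GFP fluorescence per well restored by corrected splicing of the IVS2-705 intron in EGFP; series mostly up to about 46 µM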
Outline: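 Assay measures total GFP intensity per well in HeLa EGFP-705 cells after 2 days with compound; mis-splicing normally truncates EGFP, so fluorescence indicates corrected splicing.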

[3] = Cell Viability - LYMP2-001 (AID 921);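 also: series mostly up to about 92 µM; cells exposed to compound for 24 h at 37 °C; nearly all actives have a fitted effect of over 70% in size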
Outline: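 Steps: seed 2500 lymphoblastoid cells/well; 5 hr, 37 C; add compound; 24 hr, 37 C; CellTiter-Glo reagent, 30 min room temperature; read luminescence. Concentration-response modeled by Hill equation for AC50.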

[4] = MultiTox-Fluor Cytotoxicity Assay - LYMP1-001 - Dead Cells (AID 946)
Outline: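 LYMP1-001 lymphoblastoid cells (2500/well) treated 16 h at 37 C. Dead-cell protease cleavage of bis-AAF-R110 read at Ex/Em 485/520. Normalized to DMSO and 15 uM tetraoctylammonium bromide; AC50 from Hill fits.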

[5] = MultiTox-Fluor Cytotoxicity Assay - LYMP1-001 - Live Cells (AID 947)
[6] = Cell Viability - LYMP1-002 - Assay at 16 hr (AID 948)
Outline: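 Seed 2500 LYMP1-002 cells per well in complete medium and hold 5 hr at 37 C. Add compound across a concentration series and incubate 16 hr at 37 C. Add CellTiter-Glo, wait 30 min at room temperature, read luminescence.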

[7] = MultiTox-Fluor Cytotoxicity Assay - LYMP1-003 - Dead Cells (AID 961); also: nearly all actives have a fitted effect of over 70% in size
Outline: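 LYMP1-003 human lymphoblastoid cells (2500/well) exposed to compound 16 h at 37 C in complete medium; dead-cell protease read with bis-AAF-R110 fluorescence (Ex/Em 485/520) after 60 min at room temperature. Normalized to DMSO and 15 uM tetraoctylammonium bromide; AC50 from Hill fit.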

[8] = MultiTox-Fluor Cytotoxicity Assay - LYMP1-003 - Live Cells (AID 962);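 also: cytotoxic hits lower the live-cell protease signal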
Outline: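 Readout: live-cell fluorescence (Ex/Em=405/510) from GF-AFC cleavage after 60 min MultiTox-Fluor reagent at room temperature. Lymphoblastoid LYMP1-003 cells, 16 hr compound treatment, 37 C. Concentration-response fitted to standard Hill equation for AC50.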

[9] = Cell Viability - LYMP1-003 - Assay at 24 hr (AID 963)
Outline: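 CellTiter-Glo luminescence (intracellular ATP) read after 24 hr, 37 C compound exposure of 2500 LYMP1-003 human lymphoblastoid cells/well in complete medium; qHTS concentration series; AC50 via standard Hill equation.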

[10] = Cell Viability - LYMP1-003 - Assay at 40 hr (AID 964); also: series mostly up to about 92 µM; nearly all actives have a fitted effect of over 60% in size
Outline: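 LYMP1-003 lymphoblastoid cells, 2500/well; 5 hr preincubation, 40 hr compound exposure, 37 C; CellTiter-Glo 30 min RT; luminescence; Hill-fit AC50. Positive control tetraoctylammonium bromide.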

[11] = Cell Viability - LYMP2-003 (AID 965);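 also: cells exposed to compounds for 24 h before reading; nearly all actives have a fitted effect of over 50% in size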
Outline: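 Seed 2500 lymphoblastoid cells/well; incubate 5 hr, 37 C; add compounds; incubate 24 hr, 37 C; add CellTiter-Glo, 30 min RT; read luminescence. AC50 from Hill fit.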

[12] = MultiTox-Fluor Cytotoxicity Assay - LYMP1-002 - Dead Cells (AID 960); also: nearly all actives have a fitted effect of over 60% in size
Outline: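 Readout: fluorescence at 485/520 from cell-impermeant bis-AAF-R110 cleaved by proteases leaking from damaged cells. LYMP1-002 lymphoblastoid line, 16 hr compound treatment at 37 C, concentration-response in qHTS format; Hill-equation AC50 values.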

Measured: Potency

CCOP(=S)(OCC)Oc1ccc2c(C)c(Cl)c(=O)oc2c1
inactive: [1] | [2]

NC(=O)CS(=O)C(c1ccccc1)c1ccccc1 (centres undefined)
inactive: [1] | [2]

CN1C[C@H](C(=O)N[C@]2(C)O[C@@]3(O)[C@@H]4CCCN4C(=O)[C@H](Cc4ccccc4)N3C2=O)C=C2c3cccc4[nH]cc(c34)C[C@H]21
not listed: [1] | [2] | [12]
inactive: all other assays above

NC(=O)c1cc([N+](=O)[O-])cc([N+](=O)[O-])c1
inactive: [1] | [2]

COP(=S)(OC)Oc1ccc(SC)c(C)c1
inactive: all assays above

Oc1ccc(Cl)cc1
inactive: all assays above
